Drawing on ChEMBL document CHEMBL3433997, “St. Jude Leishmania screening dataset” (2016), this text covers inhibition for 16 compounds.

SMILES strings stand for the structures.

Holding throughout (format): functional
Test [1] deals with Solute carrier family 2, facilitated glucose transporter member 1 (Homo sapiens) (UniProt P11166). In words: ST_JUDE_LEISH: Cytotoxicity at 2uM final concentration against transgenic Leishmania Mexicana promastigotes LmGLUT1 that are glucose transport deficient and complemented with the human glucose transporter GLUT1. Activity is measured by DNA content using SYBR green in vitro.
Solute carrier family 2, facilitated glucose transporter member 1 (Homo sapiens), sequence (P11166 whole entry): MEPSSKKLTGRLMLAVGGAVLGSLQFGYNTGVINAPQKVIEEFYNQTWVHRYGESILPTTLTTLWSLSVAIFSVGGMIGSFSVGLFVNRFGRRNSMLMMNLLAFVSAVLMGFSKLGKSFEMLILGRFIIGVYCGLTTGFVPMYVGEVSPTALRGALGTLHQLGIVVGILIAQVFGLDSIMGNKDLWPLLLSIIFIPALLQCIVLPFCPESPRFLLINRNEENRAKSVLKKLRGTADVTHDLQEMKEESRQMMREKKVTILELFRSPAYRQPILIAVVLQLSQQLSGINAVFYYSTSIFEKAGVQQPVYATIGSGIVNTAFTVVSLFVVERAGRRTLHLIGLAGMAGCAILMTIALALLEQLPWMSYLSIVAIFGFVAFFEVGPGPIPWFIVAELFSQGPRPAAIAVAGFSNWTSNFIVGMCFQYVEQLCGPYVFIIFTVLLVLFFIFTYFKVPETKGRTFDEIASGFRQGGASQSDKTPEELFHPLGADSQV

Test [2] has as its target Hexose transporter 1 (Plasmodium falciparum) (UniProt O97467). Kind of test: ST_JUDE_LEISH: Cytotoxicity at 2uM final concentration against transgenic Leishmania Mexicana promastigotes LmPfHT that are glucose transport deficient and complemented with the Plasmodium falciparum hexose transporter. Activity is measured by DNA content using SYBR green in vitro.
In test [3] the target is Glucose transporter (Leishmania mexicana) (UniProt O61059). Kind of test: ST_JUDE_LEISH: Cytotoxicity at 2uM final concentration against transgenic Leishmania Mexicana promastigotes LmGT2 that are glucose transport deficient and complemented with the L. Mexicana glucose transporter 2. Activity is measured by DNA content using SYBR green in vitro.

Turning to `COc1ccc(NC(=O)/C=C/c2ccc(Cl)c(C(F)(F)F)c2)cc1OCCN(C(C)C)C(C)C`, the figures for the inhibition in test [1], in test [2] and in test [3] were 11.7%, 8.04% and 5.51%, respectively.
For `Oc1ccc2ncnc(Nc3ccc(OCc4cccc(F)c4)c(Cl)c3)c2c1`, the inhibition in test [1] was -2.81%; in test [2] it was -0.64%; in test [3], -1.78%.
With `Cc1cc(NCC(c2ccccc2)c2ccccc2)nc(NCc2ccc(C(F)(F)F)cc2)n1`, the inhibition in test [1] amounted to 5.66%; in test [2], 6.13%; in test [3], 3.66%.
The like results for `O=C(Nc1cccc(-c2ccc(-c3nc4cc(C(F)(F)F)ccc4[nH]3)s2)c1)c1c[nH]cn1` were, in that order, 0.15%, -0.45% and 0.77%.
Regarding `Fc1ccc(-c2nc(NCc3cccc(C(F)(F)F)c3)nn2-c2cccc(C(F)(F)F)c2)cc1C(F)(F)F`, the inhibition in test [1] amounted to 1.81%; in test [2] it was 1.48%; in test [3], 2.56%.
As for `COc1ccc(C(=O)N2CCc3cc4nccc(N5CCN6CCC[C@H]6C5)c4cc32)cc1`, the inhibition in test [1] was 2.59%; in test [2], 3.64%; in test [3] it was 4.3%.
On the same counts, the results for `CC(C)CNCc1cccc(-c2cccc(CNC3CCN(Cc4ccccc4)CC3)c2)c1` are 1.93%, 2.58% and 1.83%.
Turning to `COc1cc(-n2cnc3cc(-c4ccc([N+](=O)[O-])cc4)sc3c2=O)ccc1OCCN1CCCC1`, the inhibition amounted to 19.5% in test [1], 20% in test [2] and 16% in test [3].
For `Cc1cccc2nc(-c3cccc(-c4cccc(NC(=O)CC5NC(=O)c6ccccc65)c4)c3)[nH]c12` (stereo not drawn), the inhibition in test [1] is 0.82%; in test [2], 1.34%; in test [3] it was 3.21%.
On the same counts, the results for `N=C(N)NN=Cc1ccc2c(c1)Cc1ccccc1-2` are 8.82%, 8.08% and 6.46%.
Take `O=C(/C=C/c1ccc(C(F)(F)F)cc1)NCCCCCN1CCCN(C(=O)Nc2ccc(F)c(Cl)c2)CC1`: the inhibition in test [1] amounted to 1.19%; in test [2] it was 1.85%; in test [3], 0.39%.
Take `Cc1cccc(C(=O)Nc2ccnc(N3CCC(N(C)Cc4ccc(C#N)cc4)CC3)c2)c1`: the results for the inhibition in test [1], in test [2] and in test [3] were 3.54%, 2.52% and 3.1%, respectively.
`COCCNCc1cccc(-c2ccc3c(Nc4ccc(Oc5cccnc5)cc4)ccnc3c2)c1`: the inhibition worked out at 1.93% in test [1], 2.56% in test [2] and 2.93% in test [3].
In the case of `CCOC(=O)Nc1cc(-c2csc(N=C(N)N)n2)cc([N+](=O)[O-])c1`, the inhibition in test [1] came to 0.23%; in test [2] it was 0.58%; in test [3], 1.09%.
For `Cc1n[nH]c2cc(Nc3nccc(Nc4ccc(Oc5ccccc5)cc4)n3)ccc12`, the inhibition in test [1] is 11.3%; in test [2] it was 7.61%; in test [3] it was 6.15%.
Turning to `COc1ccccc1-c1csc(C(=O)NCC2CCN(Cc3ccc(C(C)C)cc3)C2)c1` (stereo not drawn), the values for the inhibition in test [1], in test [2] and in test [3] were -1.65%, -2.5% and -1.65%, respectively.
